# Results reported in PMC4336329 (PLoS ONE, 2015).
# In all, about 310,000 compounds went through this assay and about 2,200 (0.71%) showed an effect of 50% or more. The effect is printed as a negative number. What follows is part of a selection rich in strong results, with near analogues and random picks from the rest.
# Target: human ether-à-go-go-related gene (hERG) potassium channel (human, UniProt Q12809)
# Experiment: primary screen, population patch clamp on CHO cells stably expressing hERG; higher = less effect of the substance
# human ether-à-go-go-related gene (hERG) potassium channel, sequence (Q12809 whole entry, looked up): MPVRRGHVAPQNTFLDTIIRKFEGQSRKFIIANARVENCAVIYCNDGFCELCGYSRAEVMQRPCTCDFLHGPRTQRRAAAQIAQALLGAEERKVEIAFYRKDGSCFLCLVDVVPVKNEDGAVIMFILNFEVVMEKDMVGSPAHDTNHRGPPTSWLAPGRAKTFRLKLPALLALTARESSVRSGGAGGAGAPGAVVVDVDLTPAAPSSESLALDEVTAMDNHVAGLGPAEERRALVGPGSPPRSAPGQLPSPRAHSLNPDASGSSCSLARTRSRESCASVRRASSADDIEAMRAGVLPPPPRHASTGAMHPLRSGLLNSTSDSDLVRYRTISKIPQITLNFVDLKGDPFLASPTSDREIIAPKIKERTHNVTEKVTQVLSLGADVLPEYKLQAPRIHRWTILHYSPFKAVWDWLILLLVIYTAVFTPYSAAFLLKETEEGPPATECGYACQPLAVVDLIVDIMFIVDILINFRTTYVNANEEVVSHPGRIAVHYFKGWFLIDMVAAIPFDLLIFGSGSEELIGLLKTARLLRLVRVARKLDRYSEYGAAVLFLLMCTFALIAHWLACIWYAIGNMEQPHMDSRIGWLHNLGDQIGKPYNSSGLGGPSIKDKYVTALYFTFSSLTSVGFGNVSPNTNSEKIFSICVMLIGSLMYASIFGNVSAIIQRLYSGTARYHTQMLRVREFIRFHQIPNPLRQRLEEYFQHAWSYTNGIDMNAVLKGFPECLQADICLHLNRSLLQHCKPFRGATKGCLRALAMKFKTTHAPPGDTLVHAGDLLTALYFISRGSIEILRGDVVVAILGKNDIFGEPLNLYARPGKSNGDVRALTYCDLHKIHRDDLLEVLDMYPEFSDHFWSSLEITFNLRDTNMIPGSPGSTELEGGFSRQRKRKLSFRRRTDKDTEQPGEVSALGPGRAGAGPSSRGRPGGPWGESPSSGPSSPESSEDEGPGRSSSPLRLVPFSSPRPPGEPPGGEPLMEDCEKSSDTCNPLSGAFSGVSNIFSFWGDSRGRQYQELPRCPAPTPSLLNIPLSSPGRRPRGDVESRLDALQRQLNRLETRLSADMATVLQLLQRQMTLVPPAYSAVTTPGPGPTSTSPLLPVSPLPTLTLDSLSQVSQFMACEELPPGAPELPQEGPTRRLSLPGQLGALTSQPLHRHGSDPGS
row,Compound,"hERG current change (%, negative = inhibition) at 1uM [%]"
1,COc1ccc2oc(=O)cc(CN3CCN(Cc4ccc(OC)c(OC)c4OC)CC3)c2c1,-2.05
2,COc1ccc(CCNCc2cc3ccc(C)cc3[nH]c2=O)cc1OC,-53.5
3,CCOC(=O)c1cnc2c(OC)cccc2c1NCc1cccnc1,-68.1
4,O=C1CC2(CCN(C(=O)c3ccc(F)cc3)CC2)Oc2ccccc21,-42.2
5,COc1ccc(CCNC(=O)CC2Nc3ccccc3NC2=O)cc1OC (centres unmarked),12.7
6,CC1(C)Cc2c(cnn2-c2ccc(F)cc2)C(NC(=O)c2cnccn2)C1 (centres unmarked),-6.77
7,Cc1ccc(CNC(=O)c2cc3c(=O)n4ccccc4nc3n(Cc3ccco3)c2=N)cc1,-38.1
8,CCC(C)(C)c1ccc(OCCCC[n+]2ccc(C)cc2)c(C(C)(C)CC)c1.[Br-],-34.5
9,CC(=O)N1CCN(C(=S)NC(=O)c2ccc(S(=O)(=O)N3CCOCC3)cc2)CC1,13.2
10,Nc1nc(NCc2ccco2)nc(Nc2cccc(F)c2)c1[N+](=O)[O-],18.1
11,CCn1ccnc1CNC(=O)CC1C(=O)NCCN1Cc1ccc(F)cc1Cl (centres unmarked),13.5
12,COc1ccccc1CCc1nnc(CCC(=O)N(C)Cc2cccc3cnccc23)o1,-53.3
13,CCC(C)NS(=O)(=O)c1ccc(NC(C)=O)cc1 (centres unmarked),11.2
14,O=C(Nc1ccncc1)c1ccc(F)cc1,7.66
15,COc1ccc(CN2CCC(CO)(CCOc3ccccc3)CC2)c(OC)c1C,-81.6
16,c1ccc(Cc2noc(CN3CCCN(C4Cc5ccccc5C4)CC3)n2)cc1,-66
17,CC(C)c1ccc(OCC(O)CN2CCN(c3ccccn3)CC2)cc1.Cl (centres unmarked),-27.7
18,O=C1C2=C(SCCS2)C(=O)N1c1ccccc1,20.6
19,O=C(Nc1cccc(Cl)c1)NC1CCS(=O)(=O)C1 (centres unmarked),12.9
20,C=CCOc1ccccc1CN1CCSCC1,-1.02
21,COc1ccc2c(c1)C=C(C(=O)OCc1cccnc1)CO2,10.4
22,CC(C)[C@H](NC(=O)CCn1nnc2ccccc2c1=O)C(=O)O,17.3
23,O=C(OCc1nnc(-c2ccccc2)o1)c1cn(-c2ccccc2)nc1-c1ccccc1,-1.95
24,O=C(c1cc([N+](=O)[O-])ccc1Cl)N1CCN(c2ccc([N+](=O)[O-])cc2)CC1,-58.8
25,CC1CC(C)CN(Cc2nc(N)nc(Nc3ccccc3)n2)C1 (centres unmarked),-52.3
26,O=C(N/N=C/c1ccc(-c2cccc([N+](=O)[O-])c2)o1)[C@H]1C[C@@H]1c1ccccc1,3.49
27,CCOc1ccc(CN2CCN(Cc3ccc4cc(F)ccc4n3)CC2CCO)cc1 (centres unmarked),-79.3

row,Compound,"hERG current change (%, negative = inhibition) at 1uM [%]"
1,CCOCCCn1c(SC(C(=O)Nc2cc(C)ccc2C)c2ccccc2)nnc1-c1ccc(Cl)cc1 (centres unmarked),13.5
2,COc1ccc(-n2cnnc2SCC(=O)Nc2nc(C)c(Cl)cc2Cl)cc1,-8.71
3,CCOC(=O)c1nc2cc3n(c(CC(C)C)c-2c1C)CC(C)=C3C.Cl,-54.2
4,CCOC(=O)c1oc2ccccc2c1CSc1nnnn1-c1ccc(C)cc1,5.36
5,CCCCNC(=O)COC(=O)c1ccc(C)c(NC(=O)c2ccco2)c1,11.3
6,CCCCCn1c(=NC(=O)c2ccco2)c(C(=O)OCC)cc2c(=O)n3ccccc3nc21,-30.9
7,O=C(O)c1ccc(S(=O)(=O)NC2CCCCCC2)cc1,13.5
8,Cc1nonc1C(=O)N1CCCC(N2CCN(c3ccc(F)cc3)CC2)C1 (centres unmarked),-17.7
9,Cc1cc(N2CCN(C(=O)c3ccco3)CC2)c2ccccc2n1,-68.6
10,CC1CN(C)C(C)CC1OC(=O)C(c1ccccc1)c1ccccc1 (centres unmarked),-68.3
11,CC1CC(C)CN(C(=O)c2ccc(C(=O)c3ccccc3)cc2)C1 (centres unmarked),-1.23
12,Cc1[nH]nc(NCCO)c1[N+](=O)[O-],-3.88
13,CCCCSc1nnc(-c2cc(Br)ccc2N)c(=O)[nH]1,0.939
14,Cc1oc(-c2ccoc2)nc1CN(CC1CCC(=O)N1)C(C)C (centres unmarked),11.6
15,CC1(C)Cc2cccc(OCC(=O)N3CCN(c4ccc(F)cc4)CC3)c2O1,-16.2
16,CCCN1CCC(=O)N([C@H](CSc2ccc(C)cc2)c2ccccc2)CC1,-76.3
17,COC(=O)c1cc(S(=O)(=O)Nc2cccc(S(N)(=O)=O)c2)oc1C,8.79
18,CCN(CC)CCNCc1cc(Br)ccc1OCC(=O)NCc1ccccc1.Cl,-54.6
19,O=C(COC(=O)C1(c2ccc(F)cc2)CCCC1)Nc1ncc(C(F)(F)F)cc1Cl,2.97
20,CCOc1ccc(NS(=O)(=O)c2ccc(NS(=O)(=O)c3ccc(SC)cc3)cc2)cc1,9.23
21,Cl.OC(COc1ccc(Br)cc1)CN1CCC(Cc2ccccc2)CC1 (centres unmarked),-83.7
22,Cc1ccc(C(=O)c2c3ccc([N+](=O)[O-])cc3[n+]([O-])n2CCCC(N)=O)cc1,-11.4
23,CCCn1c(SCC(=O)Nc2nonc2C)nnc1-c1ccoc1C,5.83
24,Cc1ccc(-n2nnnc2SCC(=O)Nc2ccccc2-c2ccccc2)cc1C,2.73
25,CCN1CCN(c2ccc(S(=O)(=O)N3CCOCC3)cc2NC(=O)/C=C/c2ccc(C)cc2)CC1,-4.67
26,C=CCn1c(SCC(=O)N(CC)C2CCS(=O)(=O)C2)nc2cc(C(=O)O)ccc2c1=O (centres unmarked),16.4
27,Cc1nn(C/C(C#N)=N\O)c(C)[n+]1N.[Cl-],11.8

row,Compound,"hERG current change (%, negative = inhibition) at 1uM [%]"
1,COc1cccc(NC(=O)CN(C)C(=O)c2ccc(NC3CC3)c([N+](=O)[O-])c2)c1,-40.8
2,COc1ccc(OCC(=O)Nc2c3c(nn2-c2ccccc2)CS(=O)(=O)C3)cc1,7.69
3,O=C(COc1ccc(Cl)cc1)Nc1ccc(Cl)cn1,-2
4,OC1CCN(C(c2ccc3ncccc3c2)c2nnnn2C2CCCCC2)CC1 (centres unmarked),-5.3
5,COC(=O)c1[nH]c2ccc(C)cc2c1NC(=O)CCN1CCN(Cc2ccc3c(c2)OCO3)CC1,-33
6,Cc1ccc(CNC(=O)CN(Cc2ccccc2)S(C)(=O)=O)cc1,-3.4
7,CCN(CC)C(=O)CSc1nnc(-c2ccccn2)n1-c1ccc(C)c(C)c1,-4.22
8,O=C(NCc1ccc(Cl)cc1)c1noc2c1CCCCC2,-6.49
9,N=c1c(C(=O)NCc2ccc(F)cc2)cc2c(=O)n3ccccc3nc2n1CC1CCCO1 (centres unmarked),-85.3
10,COc1ccc(OCC(O)CN2CCc3ccccc3C2)cc1.Cl (centres unmarked),-2.53
11,COc1cccc(NC(=S)N2CCN(c3ccc([N+](=O)[O-])cc3)CC2)c1,-9.45
12,O=C(N1CCC(n2nc(-c3ccccc3)oc2=O)CC1)C1(c2ccc(Cl)cc2)CC1,7.63
13,Cc1ccc(Cn2c(SC3CCOC3=O)nc3ccccc3c2=O)cc1 (centres unmarked),-6.65
14,CCNC(=O)Nc1nc2ccccc2s1,8.72
15,Cc1ccc(CN2CCN(Cc3cnc(C)s3)CC2CCO)cc1 (centres unmarked),-0.701
16,COc1ccccc1-c1nc2n(n1)C(c1cccs1)C(C(=O)Nc1cccnc1)=C(C)N2 (centres unmarked),0.0177
17,COc1ccc(Cn2nnnc2C(c2ccc(F)cc2)N2CCN(C3CCCC3)CC2)cc1 (centres unmarked),-15
18,COc1ccc(N(CC(=O)NCc2ccc(Cl)cc2)S(=O)(=O)c2c(C)n[nH]c2C)cc1,1.42
19,Cn1c(CCN2CCCCC2)nc2cc(NS(=O)(=O)c3ccc(Cl)cc3)ccc21,-59.1
20,CCOC(=O)c1sc(=S)n(-c2ccccc2)c1N(C(C)=O)C(C)=O,15.5
21,CCC(C)C1C(C#N)=C(N)Oc2n[nH]c(C)c21 (centres unmarked),14.1
22,Cc1cc(C)n2c(SCC(=O)NC3CCCC(C)C3C)nnc2n1 (centres unmarked),12.4
23,CCN(C(=O)CSc1nc2cc(Cl)ccc2c(=O)n1CC(C)C)C1CCS(=O)(=O)C1 (centres unmarked),10.7
24,Cc1ccc(Cn2c(C3CCCN3c3nc(C)cs3)nc3cc(C(F)(F)F)ccc32)cc1 (centres unmarked),8.04
25,CC1CC(C)CN(CCCCOc2ccc([N+](=O)[O-])cc2)C1.O=C(O)C(=O)O (centres unmarked),-80.3
26,COc1cc(NC(=S)N2CCN(C)CC2)cc(OC)c1,14.3
